IL-2 act – qHTS of IL-2 Activators. IL-2 activation reporter assay, cell-based qHTS; stimulated with anti-CD3/CD4/CD28 beads; in transgenic mouse T cells. activation, % (series mostly up to about 46 µM). 0.065% of 360,000 active; in the data active means activation above about 50%; inconclusive means mostly about 30% to 49%; further: 0% is about no effect
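Unstimulated transgenic mouse T cells, 750 per well, received compound and, after 60 minutes, anti-CD3/anti-CD4 bead plus anti-CD28 stimulation. EGFP and DsRed were quantified after 18 hours.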
Vif-APOBEC3G blk – qHTS for Inhibitors of Vif-A3G Interactions: qHTS; 0.076% of 410,000 active; HeLa A3G-eYFP + Vif (tagged APOBEC3G with the HIV-1 protein that degrades it), YFP fluorescence, overnight; DNA dC->dU-editing enzyme APOBEC-3G (Homo sapiens), Q9HC16; Potency, µM (highest dose often 46.1 µM), inactives show at the top dose activity, negative = active, actives largely listed as inhibitors; AID 602310, 2012; further: potency means the concentration at half of the fitted maximal effect; on the % scale 0 is the no-effect control and ±100 the full control effect; nearly all actives have a fitted effect of over 60% in size
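HeLa cells stably expressing Vif and C-terminally eYFP-tagged A3G, seeded overnight at 37 deg C, then exposed to compound by pintool overnight at 37 deg C. Rise in yellow fluorescence (Ex 488/Em 500-530, Acumen) marks blocked Vif-driven A3G degradation.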
PKM2 act – qHTS Assay for Activators of Human Muscle isoform 2 Pyruvate Kinase | AID 1631, 2009 | Pyruvate kinase PKM (Homo sapiens), P14618 | purified PKM2, Kinase-Glo ATP luminescence, activation; response scale: 0% is enzyme alone, no compound | Potency, µM (titrated, usually from 57.5 µM), inactives show at the top dose activation, most hits filed as activators | 0.34% of 260,000 active; further: potency means the concentration at half of the fitted maximal effect; on the % scale 0 is the no-effect control and ±100 the full control effect; nearly all actives have a fitted effect of over 55% in size
Target sequence (P14618 whole entry, looked up, canonical isoform): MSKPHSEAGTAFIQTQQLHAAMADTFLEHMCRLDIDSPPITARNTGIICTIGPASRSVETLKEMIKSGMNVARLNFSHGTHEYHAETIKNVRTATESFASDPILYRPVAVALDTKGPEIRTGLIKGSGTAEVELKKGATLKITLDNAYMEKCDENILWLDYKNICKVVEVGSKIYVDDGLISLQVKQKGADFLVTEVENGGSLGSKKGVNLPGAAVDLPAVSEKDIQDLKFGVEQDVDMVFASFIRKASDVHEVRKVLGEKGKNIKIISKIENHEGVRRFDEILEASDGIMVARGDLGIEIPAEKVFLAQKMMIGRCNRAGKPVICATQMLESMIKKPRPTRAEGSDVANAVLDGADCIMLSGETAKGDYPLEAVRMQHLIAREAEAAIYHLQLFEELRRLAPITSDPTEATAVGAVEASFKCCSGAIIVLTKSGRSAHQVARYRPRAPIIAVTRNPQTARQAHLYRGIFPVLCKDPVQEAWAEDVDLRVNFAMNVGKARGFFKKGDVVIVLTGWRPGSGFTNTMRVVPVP
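ATP formation by purified human PK-M2, quantified via coupled luciferase luminescence after 1 h at room temperature with 0.1 mM ADP and 0.5 mM PEP final.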
Vif-APOBEC3F blk – qHTS for Inhibitors of Vif-A3F Interactions: qHTS | 0.2% of 390,000 active | HeLa A3F-eYFP + Vif (tagged APOBEC3F with the HIV-1 protein that degrades it), YFP fluorescence increase | Potency, µM (doses to about 46.1 µM), for inactives: at the highest dose activity, negative = active; further: potency means the concentration at half of the fitted maximal effect; % of control where 0% means no effect; nearly all actives have a fitted effect of over 65% in size
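HeLa cells stably expressing Vif plus C-terminally eYFP-tagged A3F were seeded, incubated overnight at 37 deg C, dosed with compound, incubated overnight again at 37 deg C. Yellow fluorescence (Ex 488/Em 500-530) reported blocked Vif-mediated A3F-eYFP degradation.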
* marks the source's active call; other numbers are inactive results; ? = inconclusive; · = not tested or not shown; [ ] = another dose, or the depositor's remark. Only some compounds are listed: those with a hit (about 0.53% of all), similar ones and a draw of the others. Unless noted, the call rests on the fitted dose curve; in most records, active means well fitted curve in the direction sought with a large enough effect; inconclusive means small, poorly fitted or top-dose-only effect, or another doubt; inactive means no such curve, though single readings can be large; an effect the other way counts as inactive or inconclusive.

SMILES	IL-2 act	Vif-APOBEC3G blk	PKM2 act	Vif-APOBEC3F blk
Cc1ccc2cc(CN(Cc3ccco3)C(=O)NCc3ccccc3)c(=O)[nH]c2c1C	-1	-8%	-3%	2%
N#C/C(=C/c1ccc(-c2ccc(S(N)(=O)=O)cc2)o1)c1nc2ccccc2s1	71*	?	-5%	?
Cn1ncc(SCc2ccccc2)c(Cl)c1=O	0	1%	18µM*	8%
N#CCc1ccc(NS(=O)(=O)c2cccs2)cc1	-2	-1%	18µM*	-2%
CCc1ccccc1NC(=O)Cn1c(=O)n(CCc2ccccc2)c(=O)c2sc3ccccc3c21	·	2%	·	-3%
CCCCNc1nc2c(S(=O)(=O)c3ccc(C)cc3)nnn2c2ccsc12	·	6%	·	-2%
COC(=O)c1ccccc1NC(=O)Cn1c(=O)n(-c2ccc(Cl)cc2)c(=O)c2c(C)c(C)sc21	·	-1%	·	3%
CC(=O)Nc1sc(N/N=C/c2ccc(O)cc2)nc1-c1ccc(C)cc1	-1	-21%	18µM*	-1%
Nc1c(C(=O)Nc2nccs2)sc2nc(-c3cccs3)cc(C(F)(F)F)c12	104*	8.9µM*	6%	?
Nn1c(SCC(=O)Nc2ccc3c(c2)OCCO3)nnc(CCC(=O)O)c1=O	-2	1%	·	4%
N=c1c(S(=O)(=O)c2ccc(Cl)cc2)cc2c(=O)n3ccccc3nc2n1Cc1cccnc1	151*	?	1%	?
O=c1[nH]c(CN2CCN(c3ccccc3)CC2)nc2scc(-c3ccccc3)c12	0	?	6%	22µM*
COc1ccc(/C=C(\C#N)c2nc3ccccc3[nH]2)cc1O	0	-19%	-32%	-24%
N#C/C(=C\C=C\c1ccccc1[N+](=O)[O-])C(=O)NCc1ccccc1	-6	-23%	·	4%
O=C(Nc1ccccc1C(F)(F)F)c1ccc2oc(=O)c(S(=O)(=O)c3ccc(F)cc3)cc2c1	·	-6%	·	2%
CCCCn1c(N)c(N(CC(C)C)C(=O)c2ccncc2)c(=O)[nH]c1=O	-2	-4%	·	3%
COc1cc(C(=S)N2CCN(c3ccccc3Cl)CC2)cc(O)c1O	1	-20%	3.5µM*	2%
COc1ccc(-c2noc(CN(C)CCC3CCCCO3)n2)cc1 (stereo unspecified)	-3	-1%	6%	28%
O=C(CSc1nccc(=O)[nH]1)N1N=C2/C(=C/c3ccco3)CCCC2C1c1ccco1 (stereo unspecified)	-4	1%	?	10%
Cc1cc(Nc2ccc(Br)cc2)n2nc(-c3ccccc3C)nc2n1	·	2%	·	-1%
O=C(c1ccccc1)N1N=C(c2ccccc2)CC1c1ccccc1O (stereo unspecified)	-3	-6%	0%	-6%
CCCCCCCCCC[n+]1cccc2cc(Br)ccc21	·	-18%	·	·
O=C(NCc1ccc(F)cc1)N1CCN(S(=O)(=O)c2ccccc2F)CC1	4	7%	11µM*	4%
Cc1ccc(C(=O)Nc2ccc(C(=O)O)cc2)cc1S(=O)(=O)NCc1ccccc1	535*	-8%	-1%	-384%
Cc1cc(OCC(=O)Nc2nnc(C3CC3)s2)ccc1Cl	-1	2.8µM*	·	-1%
SMILES	IL-2 act	Vif-APOBEC3G blk	PKM2 act	Vif-APOBEC3F blk
Nc1nc(-c2ccccc2)c(-c2ccc([N+](=O)[O-])cc2)s1	0	-14%	20µM*	4%
COC(=O)c1c(N2C(=O)CC(Sc3ccccc3C(=O)O)C2=O)sc(C)c1C (stereo unspecified)	-1	-3%	-10%	-6%
Cc1nc(-c2ccc(Cl)cc2)sc1CCNC(=O)C(=O)Nc1ccc(F)cc1F	·	3%	·	5%
CC1(C(=O)Nc2cnc3ccccc3c2)CCN1CCOc1ccccc1 (stereo unspecified)	0	2%	·	·
CCC(C)(C)n1nnnc1C(c1cc2cc(C)cc(C)c2[nH]c1=O)N1CCN(C(=O)c2ccco2)CC1 (stereo unspecified)	0	0%	14µM*	-1%
CN(C)c1ccc(CNC(=O)CN2C(=O)CSc3ccc(S(=O)(=O)N4CCCC4)cc32)cc1	·	-1%	·	1%
COc1ccc(NS(=O)(=O)c2ccc(-c3cnc(C4CC4)o3)cc2)cc1Cl	·	-5%	·	0%
O=C(Cc1ccccc1)Nc1cccc(N2C(=O)C=CC2=O)c1	-1	-25%	2.8µM*	-10%
CCCN1C(=O)/C(=C/c2ccc(C)o2)NC1=S	·	·	25µM*	·
CCSc1ccccc1C(=O)Nc1cc(OC)c(OC)c(OC)c1	-2	-2%	28µM*	-15%
COc1ccc(OC)c(NC(=O)c2c(NCc3cccs3)sc3c2CCCCC3)c1	·	-3%	·	-1%
COc1ccc(CC(=O)Nc2ccc(S(=O)(=O)Nc3nccs3)cc2)cc1	2	-4%	14µM*	-23%
COC(=O)c1sccc1S(=O)(=O)N1CCN(c2cccc(C)c2C)CC1	·	0%	·	2%
Cn1cccc1/C=C1\CC(C(C)(C)C)C/C(=C\c2cccn2C)C1=O (stereo unspecified)	5	7.9µM*	2%	?
COc1ccc(CNC(=O)c2ccc(Sc3ccc(Cl)cc3)c(NC(C)=O)c2)c(OC)c1	·	3%	·	3%
COc1ccccc1Cn1c(=S)[nH]c2cc(C(=O)N3CCN(c4ccccc4OC)CC3)ccc2c1=O	1	0%	·	9%
NS(=O)(=O)c1ccc(NC(=O)CSc2ccccn2)cc1	-3	0%	28µM*	-11%
C=CCn1c(SCc2nc3ccccc3c(=O)[nH]2)nc2scc(C3CC3)c2c1=O	-3	-16%	3.5µM*	?
Cc1ccc(S(=O)(=O)Nc2nc3n(n2)C(c2ccc(Cl)cc2)C=C(c2ccccc2)N3)cc1 (stereo unspecified)	·	-28%	·	?
CC(C)(C)n1ncc2c(=O)n(Cc3ccc(SC(=O)O)cc3Cl)cnc21	·	3%	·	·
CCC(C(=O)Nc1ccc(C)c(C)c1)n1c(=O)c(C(F)(F)F)nc2ccccc21 (stereo unspecified)	·	6%	·	-6%
CCOC(=O)c1cnn(-c2cccc(Cl)c2)c1C1CCN(C(=O)OC(C)(C)C)CC1	·	1%	·	-1%
O=c1oc(/C=C/c2ccc([N+](=O)[O-])s2)nc2ccccc12	-1	-18%	-8%	28µM*
CN(C)c1ccc(/C=C2/C[N+](C)(C)C/C(=C/c3ccc(N(C)C)cc3)C2=O)cc1	8	?	·	10µM*
COc1ccccc1NC(=O)Cn1c(=O)n(-c2cccc(C(C)=O)c2)c(=O)c2c3c(sc21)CN(C(C)=O)CC3	·	-2%	·	1%
CCC/C=N/NC(=O)c1[nH]c2c([N+](=O)[O-])cccc2c1C	-3	7.1µM*	-2%	9%
CCCCOC(=O)c1ccc(NC(=O)c2cc(-c3cccs3)on2)cc1	·	5%	·	-4%
COc1ccc(Nc2nnc(-c3ccc(C)c(S(=O)(=O)N4CCN(C)CC4)c3)c3ccccc23)cc1	·	-9%	·	-14%

Bioassay records deposited in PubChem BioAssay by National Center for Advancing Translational Sciences (NCATS).
